# Bioassay records deposited in PubChem BioAssay by National Center for Advancing Translational Sciences (NCATS).
# Only some compounds are listed: those with a hit (about 9.3% of all), similar ones and a draw of the others.
# Rab9 prom act – activators of Rab9 promoter; Potency, µM (titrated, usually from 9.22 µM), for inactives: at the top dose activation, negative = inhibition, hits mostly activators; Huh7 Rab9 promoter-luciferase reporter, luminescence, 24 h; hit rate 2.8% among 320,000; AID 485297; also: % of control where 0% means no effect; nearly all actives have a fitted effect of over 60% in size
#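 Luminescence from Amplite-detected luciferase (10 minutes, ambient) reports Rab9 promoter activation. Before that, stable Rab9-luciferase Huh7 cells (1500/well, reduced-serum OP-MEM I plus 10% FBS) were exposed to compound for 24 hours at 37C.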
# FLuc counter – counter-screen for miR-21 project: firefly luciferase inhibitors or activators. P08659. purified FLuc, Km substrates, luminescence inhibition. Potency, µM (top dose mostly 57.5 µM), without a hit: at the highest dose activity change, negative = inhibition, actives largely listed as inhibitors. AID 588342. hit rate 6.9% among 360,000;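 also: plate controls were vehicle for no effect and reference inhibitor for full effect; nearly all actives have a fitted effect of over 55% in size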
#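 Biochemical qHTS of compounds, final roughly 60 µM downward over six points, against 10 nM purified firefly luciferase using Km concentrations of substrates (10 uM D-luciferin, 10 uM ATP) in Tris acetate pH 7.5 buffer; luminescence output.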
# ELG1 repair inh – inhibitors of ELG1-dependent DNA repair in HEK293T cells. HEK293T ELG1-luciferase reporter, luminescence, 16 h; DNA damage induced by 5-fluorouridine. Potency, µM (titrated, usually from 46.1 µM), for inactives: at the highest dose activity change, negative = inhibition, usual class: inhibitors. hit rate 2.3% among 330,000; also: % is scaled to controls: 0 for no effect and ±100 for the full control effect; nearly all actives have a fitted effect of over 55% in size
#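 Luminescence from the luciferase reporter, measured 30 min after ONE-Glo reagent at room temperature, was the read-out. Beforehand, 2,000 cells per well were exposed for 16 hr at 37 °C to 5-fluorouridine together with compound or vehicle.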
# NPC1 prom act – activators of NPC1 promoter; Huh7 NPC1 promoter luciferase reporter, 24 h; Potency, µM (doses to about 9.22 µM), for the others: at the highest dose activation, hits mostly activators; hit rate 2.4% among 320,000; AID 485313; also: % of control where 0% means no effect; nearly all actives have a fitted effect of over 60% in size
#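 Huh7 reporter cells (NPC1 promoter driving luciferase) are dosed with compound for 24 h at 37 °C, 5% CO2; luciferase detection reagent is then added and luminescence measured after 10 min at ambient temperature.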
# ELG1 genotox – induces genotoxicity in HEK293T cells with luciferase-tagged ELG1. HEK293T ELG1-luciferase reporter, luminescence, 16 h. hit rate 1.3% among 330,000. Potency, µM (titrated, usually from 46 µM), inactives show at the highest dose activity change, positive = activation, usual class: activators. AID 504466; also: % of control where 0% means no effect; nearly all actives have a fitted effect of over 60% in size
#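 Luminescence read-out: rising ELG1-luciferase signal, reflecting elevated ELG1 protein under genetic stress, flags genotoxic compounds. Cells were treated for 16 hr at 37 °C before ONE-Glo detection.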
# SMN2 splice enh – SMN2 splice variant enhancement | HEK293 SMN2-luciferase splicing reporter, luminescence, 30-36 h | Potency, µM (highest dose often 46.1 µM), for the others: at the highest dose activity change, positive = activation, usual class: activators | hit rate 2.8% among 210,000; also: % of control where 0% means no effect; nearly all actives have a fitted effect of over 55% in size
#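 HEK293 cells carry an SMN2 minigene-luciferase reporter in which exon 7 inclusion puts luciferase in frame. Cells were seeded at 2000 cells/well, attached for 10-12 hours, then exposed to compounds for 30-36 hours at 37C before ONE-Glo luminescence.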
# ELG1 FLuc counter – luciferase inhibition in cell-free luciferin readout for ELG1 hits | cell-free firefly luciferase luminescence counter-screen, ViewLux | shares compounds with ELG1 repair inh | Potency, µM (top dose mostly 46.1 µM), inactives show at the top dose activity change, negative = inhibition, usual class: inhibitors | hit rate 3% among 350; also: % is scaled to controls: 0 for no effect and ±100 for the full control effect
# ELG1-Luc inh – inhibits ELG1-dependent DNA repair in HEK293T cells, confirmed. HEK293T ELG1-luciferase levels, luminescence; cells co-treated with 5-fluorouridine. hit rate 68% among 670. Potency, µM (top dose mostly 46.1 µM), for inactives: at the highest dose activity change, negative = inhibition, most hits filed as inhibitors. AID 624248. shares compounds with ELG1 repair inh; also: % is scaled to controls: 0 for no effect and ±100 for the full control effect; nearly all actives have a fitted effect of over 55% in size
# ELG1 MMS Luc – confirmation of human ELG1 repair inhibitors, MMS stimulated. hit rate 53% among 670. HEK293T luciferase-tagged ELG1 level, MMS stimulated. shares compounds with ELG1 repair inh. AID 624249. Potency, µM (titrated, usually from 46.1 µM), for the others: top-dose activity change, negative = inhibition, usual class: inhibitors; also: % is scaled to controls: 0 for no effect and ±100 for the full control effect; nearly all actives have a fitted effect of over 60% in size
# ELG1 5FU viab – confirmation of ELG1 repair inhibitors: viability with 5FU; shares compounds with ELG1 repair inh; cell viability with 5-FU, ELG1-dependent repair; Potency, µM (highest dose often 46.1 µM), inactives show at the highest dose activity change, negative = viability loss, usual class: cytotoxic; 670 tested, under 10 active; AID 624250;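 also: ELG1-luc HEK293T cells cotreated with 5-fluorouridine at 10 µM final; viability measured 16 h after compound addition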
# ELG1 MMS cell – confirmation of ELG1 repair inhibitors: viability with MMS | AID 624251 | hit rate 33% among 670 | Potency, µM (top dose mostly 46.1 µM), for inactives: at the highest dose activity change, negative = viability loss, hits mostly cytotoxic | shares compounds with ELG1 repair inh | Cell viability with MMS, ELG1-dependent DNA repair;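 also: ELG1-luc HEK293T cells co-treated with 10 µM MMS; viability read 16 h after compound addition; % is scaled to controls: 0 for no effect and ±100 for the full control effect; nearly all actives have a fitted effect of over 60% in size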
# ELG1 unstim viab – unstimulated viability counter-screen for ELG1 repair hits; shares compounds with ELG1 repair inh; cell viability counter-screen, unstimulated, luminescence; Potency, µM (highest dose often 45.9 µM), for inactives: at the top dose activity change, negative = loss of viability, most hits filed as cytotoxic; hit rate 8% among 900;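 also: compound exposure lasted 16 hours before reading; % is scaled to controls: 0 for no effect and ±100 for the full control effect; nearly all actives have a fitted effect of over 55% in size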
# FLuc enzyme – firefly luciferase inhibition counter-screen; purified firefly luciferase, luminescence counter-screen; shares compounds with ELG1 repair inh; hit rate 10% among 350; Potency, µM (highest dose often 57.5 µM), for the others: at the highest dose activity, negative = inhibition, usual class: inhibitors; AID 624253; also: % is scaled to controls: 0 for no effect and ±100 for the full control effect
# * = called active by the depositor; ? = inconclusive; nt = no result given. Calls follow the shape of the dose curve; as a rule, active = well fitted curve in the direction sought with a large enough effect; inconclusive = small, poorly fitted or top-dose-only effect, or another doubt; inactive = no such curve, though single readings can be large; an effect the other way counts as inactive or inconclusive. Potency is read from the fitted curve at half-maximal effect.
SMILES,Rab9 prom act,FLuc counter,ELG1 repair inh,NPC1 prom act,ELG1 genotox,SMN2 splice enh,ELG1 FLuc counter,ELG1-Luc inh,ELG1 MMS Luc,ELG1 5FU viab,ELG1 MMS cell,ELG1 unstim viab,FLuc enzyme
OCCN1CCN(c2cc(C(F)(F)F)nc3ccccc23)CC1,1.0%,3.7%,2.2%,-1.2%,3.9%,nt,nt,nt,nt,nt,nt,nt,nt
COc1ccc(/C=C/c2ccc3ccccc3n2)cc1OC,nt,nt,nt,nt,nt,nt,36.4%,nt,nt,nt,nt,?,?
O=C(NCCc1ccc(Cl)cc1)c1cc2ccccn2n1,17.3%,-18.3%,12.9%,2.9%,2.6%,nt,nt,nt,nt,nt,nt,nt,nt
CCCOc1ccc(-c2cnc(SCC(N)=O)nc2N)cc1,2.3%,-12.9%,4.4%,2.2%,0.5%,-23.9%,nt,nt,nt,nt,nt,nt,nt
COC(=O)c1cc2oc3ccccc3c2n1Cc1cc(C)ccc1C,nt,-5.2%,nt,nt,nt,0.5%,nt,nt,nt,nt,nt,nt,nt
CC(C)Cc1nn2c(=O)cc(COC(=O)c3ccc4c(c3)OCO4)nc2s1,nt,-8.8%,nt,nt,nt,nt,nt,nt,nt,nt,nt,nt,nt
Cc1ccc2c(c1)S/C(=C/c1ccc[n+](CCO)c1)N2C,-20.5%,4.9%,2.91µM*,-16.4%,5.9%,-64.6%,nt,1.5%,8.88µM*,-13.9%,8.88µM*,?,nt
COc1cc(OC)cc(C(=O)NCCc2csc(-c3ccc(C(F)(F)F)cc3)n2)c1,nt,-12.0%,nt,nt,nt,nt,nt,nt,nt,nt,nt,nt,nt
CCOc1cccc(-c2nnc3sc(-c4cc(OC)c(OC)c(OC)c4)nn23)c1,-4.7%,3.6%,3.26µM*,0.4%,8.0%,23.7%,nt,?,14.6%,3.6%,-2.5%,?,nt
Cc1sc2ncnc(N3CCC(C(=O)N(C)CC(=O)Nc4ccc(Cl)c(C(F)(F)F)c4)CC3)c2c1C,-9.0%,14.2%,3.66µM*,-6.6%,-12.7%,nt,?,7.06µM*,7.06µM*,?,?,?,-15.4%
